Experimental data as given in PubChem BioAssay AID1159580 (chemical genetic matrix, 2015).
Screen size: about 5,500 compounds; about 2,000 (36%) were called active. Inconclusive results (about 18%) are left out. No stated cut-off is given here; in the data, active means normalized growth mostly below about 0.91 (no sharp cut-off); inconclusive means no clear call, values can overlap the other calls; inactive means mostly above about 0.92. This is one part of the list.

Experiment: chemical genetic growth profiling, strain panel (AID 1159580);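 further: tested at 20 µM; growth read once vehicle control cultures reached saturation at 30 °C; 1 = growth at the plate median or of vehicle wells; lower values mean less growth of the strain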
Settings: S. cerevisiae deletion strains, growth OD

Measured: normalized growth

C[N+]1(C)C[C@H](O)[C@H](C(=O)[O-])C1
inactive: locus YAL013W, strain DEP1, active compounds read low 1.01 | locus YAL021C, strain ccr4, active compounds read low 0.996 | locus YAL026C, strain drs2, active compounds read low 1.03 | locus YAL030W, strain snc1, active compounds read low 1.01 | locus YBL061C, strain skt5, active compounds read low 1.01 | locus YBR009C, strain hhf1, active compounds read low 1.05 | locus YBR021W, strain FUR4, active compounds read low 1.01 | locus YBR023C, strain chs3, active compounds read low 1.02 | locus YBR171W, strain sec66, active compounds read low 1.03 | locus YBR229C, strain ROT2, active compounds read low 1.01 | locus YBR231C, strain swc5, active compounds read low 1.02 | locus YBR279W, strain paf1, active compounds read low 1.01 | locus YCL011C, strain gbp2, active compounds read low 1.02 | locus YCL016C, strain dcc1, active compounds read low 1.02 | locus YCL029C, strain bik1, active compounds read low 0.996 | locus YCL061C, strain MRC1, active compounds read low 1.02 | locus YCL069W, strain vba3, active compounds read low 1.01 | locus YCR088W, strain abp1, active compounds read low 1.01 | locus YDL005C, strain med2, active compounds read low 1.01 | locus YDL035C, strain GPR1, active compounds read low 1.01 | locus YDL040C, strain nat1, active compounds read low 1.01 | locus YDL074C, strain BRE1, active compounds read low 1.02 | locus YDL101C, strain DUN1, active compounds read low 1.02 | locus YDL134C, strain PPH21, active compounds read low 1.01 | locus YDL185W, strain tfp1, active compounds read low 0.995 | locus YDL192W, strain arf1, active compounds read low 1 | locus YDR001C, strain nth1, active compounds read low 1.01 | locus YDR069C, strain doa4, active compounds read low 1.03 | locus YDR101C, strain arx1, active compounds read low 0.988 | locus YDR137W, strain rgp1, active compounds read low 1.01 | locus YDR150W, strain NUM1, active compounds read low 1.01 | locus YDR159W, strain sac3, active compounds read low 1.02 | locus YDR162C, strain NBP2, active compounds read low 1.01 | locus YDR195W, strain ref2 1.03 | locus YDR297W, strain sur2, active compounds read low 1.01 | locus YDR318W, strain mcm21, active compounds read low 1.01 | locus YDR334W, strain swr1, active compounds read low 1.02 | locus YDR335W, strain msn5, active compounds read low 1.01 | locus YDR388W, active compounds read low 1.01 | locus YDR392W, strain spt3, active compounds read low 0.996 | locus YDR502C, strain sam2, active compounds read low 0.994 | locus YEL003W, strain gim4, active compounds read low 1.02 | locus YEL037C, strain rad23, active compounds read low 1.01 | locus YEL061C, strain CIN8 (second series), active compounds read low 1.01 | locus YEL061C, strain CIN8, active compounds read low 1 | locus YER015W, strain faa2, active compounds read low 1.01 | locus YER016W, strain bim1, active compounds read low 1.01 | locus YER110C, active compounds read low 0.992 | locus YER111C, strain swi4, active compounds read low 1.02 | locus YER155C, strain BEM2 (second series), active compounds read low 1.05 | locus YER155C, strain BEM2, active compounds read low 1 | locus YER167W, strain BCK2, active compounds read low 1.01 | locus YFR010W, strain ubp6, active compounds read low 1.02 | locus YGL078C, strain dbp3, active compounds read low 0.999 | locus YGL086W, strain mad1, active compounds read low 0.968 | locus YGL167C, strain pmr1, active compounds read low 1.02 | locus YGL173C, strain kem1, active compounds read low 1.02 | locus YGL227W, strain vid30, active compounds read low 1.01 | locus YGL240W, strain doc1, active compounds read low 1.04 | locus YGL248W, strain PDE1, active compounds read low 1.01 | locus YGL253W, strain hxk2, active compounds read low 1.03 | locus YGR078C, strain PAC10, active compounds read low 1.01 | locus YGR135W, strain pre9, active compounds read low 1 | locus YGR229C, strain SMI1, active compounds read low 1.01 | locus YGR252W, strain gcn5, active compounds read low 0.992 | locus YHR013C, strain ard1, active compounds read low 0.999 | locus YHR027C, strain rpn1, active compounds read low 1.01 | locus YHR030C, strain SLT2, active compounds read low 1.01 | locus YHR079C, strain IRE1 (second series), active compounds read low 1 | locus YHR094C, strain hxt1, active compounds read low 0.993 | locus YHR129C, strain ARP1, active compounds read low 1.01 | locus YHR142W, strain chs7, active compounds read low 0.98 | locus YHR200W, strain rpn10, active compounds read low 0.995 | locus YIL066C, strain RNR3, active compounds read low 1.01 | locus YIL073C, strain SPO22, active compounds read low 1.1 | locus YIL125W, strain kgd1, active compounds read low 0.996 | locus YIR030C, strain dcg1, active compounds read low 0.995 | locus YJL092W, strain hpr5, active compounds read low 1.01 | locus YJL095W, strain BCK1 (second series), active compounds read low 1.01 | locus YJL095W, strain BCK1, active compounds read low 1.01 | locus YJL115W, strain asf1, active compounds read low 1.02 | locus YJL129C, strain trk1, active compounds read low 1.01 | locus YJL134W, strain LCB3, active compounds read low 1 | locus YJL154C, strain vps35, active compounds read low 1.01 | locus YJL164C, strain tpk1, active compounds read low 1.01 | locus YJL166W, strain qcr8, active compounds read low 1.01 | locus YJL168C, strain set2, active compounds read low 1 | locus YJL187C, strain SWE1 (second series), active compounds read low 1.02 | locus YJL187C, strain SWE1, active compounds read low 1.01
